Laboratory results from PubChem BioAssay (NCATS).
Values joined by “and” are separate entries in the source; they are usually repeats but may differ in a detail not shown here. Identical values can stand only once.

The compounds below were run against Nicotinamide N-methyltransferase (Homo sapiens) (UniProt P40261) (assay: Confirmatory Screen for Target Class Profiling of Small Molecule Inhibitors of Methyltransferases (AID 1745852)). Details: MTase-Glo luminescence, SAH detection, recombinant enzyme; measured here: NNMT max response; stronger effect = lower value.
Nicotinamide N-methyltransferase (Homo sapiens), sequence (P40261 whole entry, looked up): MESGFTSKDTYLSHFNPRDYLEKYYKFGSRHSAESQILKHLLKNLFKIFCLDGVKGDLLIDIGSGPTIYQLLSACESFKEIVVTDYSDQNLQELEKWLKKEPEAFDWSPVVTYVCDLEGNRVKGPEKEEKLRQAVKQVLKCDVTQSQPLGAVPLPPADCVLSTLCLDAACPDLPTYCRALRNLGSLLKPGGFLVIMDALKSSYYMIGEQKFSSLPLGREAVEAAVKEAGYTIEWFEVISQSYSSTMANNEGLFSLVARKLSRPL

Structure (SMILES)	activity
C=C[C@](C)(CC/C=C(\C)C(=O)O)O[C@@H]1OC[C@H](O)[C@H](O)[C@H]1O	-0.767%
CC1=CC(=O)CC(C)(C)C1(O)CCC(C)O (stereo unspecified)	0%
CCc1nc(C(N)=O)c(Nc2ccc(N3CCC(N4CCN(C)CC4)CC3)c(OC)c2)nc1NC1CCOCC1	-16.4%
COc1cc(C2Oc3c(OC)cc(CCCO[C@@H]4O[C@H](CO)[C@@H](O)[C@H](O)[C@H]4O)cc3C2CO)ccc1O (stereo partly specified)	0%
CC1(C)CCC2(C(=O)OC3OC(COC4OC(CO)C(O)C(O)C4O)C(O)C(O)C3O)CCC3(C)C(=CCC4C5(C)CCC(O)C(C)(C(=O)O)C5CCC43C)C2C1O (stereo unspecified)	-5.22%
Cc1[nH]cnc1C1CCN(c2nc3cccc4c3n2CCC4=O)CC1	-9.9%
NS(=O)(=O)OC[C@@H]1C[C@@H](n2ccc3c(N[C@H]4CCc5ccccc54)ncnc32)C[C@@H]1O	-12% and -2.45%
CC(=O)NCCCCn1c2c(c3ccccc31)C(=O)NCC2	-4.05%
O=C(O)c1cc(O)c2cccc(O)c2c1O[C@@H]1O[C@H](CO)[C@@H](O)[C@H](O)[C@H]1O	-68.8%
O=C(O[C@@H]1O[C@H](CO)[C@@H](O)[C@H](O)[C@H]1O)c1c(O)cc(O)cc1/C=C/c1ccccc1	-2.64%
CC(C)(O)C1CC=C(C(=O)OCC2OC(Oc3c(O)cc(C(=O)O)cc3O)C(O)C(O)C2O)CC1 (stereo unspecified)	-2.85%
C=C(C)[C@H]1C[C@@H](O)C(=C)CC[C@@H](O)C(=C)[C@@H](O)C1	4.34%
COC(=O)C1=CO[C@@H](O[C@@H]2O[C@H](COC(=O)/C=C/c3cc(OC)c(O)c(OC)c3)[C@@H](O)[C@H](O)[C@H]2O)[C@@H]2C(CO)=CC[C@H]12	-2.91%
COc1cc(/C=C/c2cc(O)cc(O[C@@H]3O[C@H](CO)[C@@H](O)[C@H](O)[C@H]3O)c2)ccc1O	-2.24%
CC1CC(=O)C2=C(O1)OC1(C)CCC3C(C)(C)C=CC(=O)C3(C)C1C2 (stereo unspecified)	-84.9%
CC1=CC(=O)CC(C)(C)C1CCC(C)OC1OC(COC(=O)c2cc(O)c(O)c(O)c2)C(O)C(O)C1O (stereo unspecified)	2.37%
CC(CCC1C(C(=O)O)=CC(=O)CC1(C)C)O[C@@H]1O[C@H](CO)[C@@H](O)[C@H](O)[C@H]1O (stereo partly specified)	-5.15%
COc1ccc(/C=C/C(=O)O[C@@H]2[C@@H](OC(C)=O)[C@@H](OC(C)=O)[C@H](O[C@H]3[C@@H]4C=CO[C@@H](O[C@@H]5O[C@H](CO)[C@@H](O)[C@H](O)[C@H]5O)[C@@H]4[C@@]4(CO)O[C@@H]34)O[C@H]2C)cc1O	-11.7%

These compounds were tested against Phenylethanolamine N-methyltransferase (Homo sapiens) (UniProt P11086) in the same assay as above. Details: MTase-Glo luminescence, SAH detection, recombinant enzyme; measured here: PNMT max response; stronger effect = lower value.
Phenylethanolamine N-methyltransferase (Homo sapiens), sequence (P11086 whole entry, looked up): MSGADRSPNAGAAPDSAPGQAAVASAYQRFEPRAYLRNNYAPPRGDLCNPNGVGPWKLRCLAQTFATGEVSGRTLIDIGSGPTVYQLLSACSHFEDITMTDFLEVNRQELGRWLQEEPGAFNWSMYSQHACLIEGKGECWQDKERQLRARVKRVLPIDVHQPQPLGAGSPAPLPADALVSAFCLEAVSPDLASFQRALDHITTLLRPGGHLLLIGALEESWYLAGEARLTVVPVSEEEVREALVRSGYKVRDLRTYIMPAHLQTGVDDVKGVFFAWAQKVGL

Structure (SMILES)	activity
C=C[C@](C)(CC/C=C(\C)C(=O)O)O[C@@H]1OC[C@H](O)[C@H](O)[C@H]1O	0.753%
CC1=CC(=O)CC(C)(C)C1(O)CCC(C)O (stereo unspecified)	4.65%
CCc1nc(C(N)=O)c(Nc2ccc(N3CCC(N4CCN(C)CC4)CC3)c(OC)c2)nc1NC1CCOCC1	-59.8%
COc1cc(C2Oc3c(OC)cc(CCCO[C@@H]4O[C@H](CO)[C@@H](O)[C@H](O)[C@H]4O)cc3C2CO)ccc1O (stereo partly specified)	4.57%
CC1(C)CCC2(C(=O)OC3OC(COC4OC(CO)C(O)C(O)C4O)C(O)C(O)C3O)CCC3(C)C(=CCC4C5(C)CCC(O)C(C)(C(=O)O)C5CCC43C)C2C1O (stereo unspecified)	-5.74%
Cc1[nH]cnc1C1CCN(c2nc3cccc4c3n2CCC4=O)CC1	1.15%
NS(=O)(=O)OC[C@@H]1C[C@@H](n2ccc3c(N[C@H]4CCc5ccccc54)ncnc32)C[C@@H]1O	-79.3% and -73.9%
CC(=O)NCCCCn1c2c(c3ccccc31)C(=O)NCC2	-4.46%
O=C(O)c1cc(O)c2cccc(O)c2c1O[C@@H]1O[C@H](CO)[C@@H](O)[C@H](O)[C@H]1O	-8.77%
O=C(O[C@@H]1O[C@H](CO)[C@@H](O)[C@H](O)[C@H]1O)c1c(O)cc(O)cc1/C=C/c1ccccc1	-9.3%
CC(C)(O)C1CC=C(C(=O)OCC2OC(Oc3c(O)cc(C(=O)O)cc3O)C(O)C(O)C2O)CC1 (stereo unspecified)	-2.18%
C=C(C)[C@H]1C[C@@H](O)C(=C)CC[C@@H](O)C(=C)[C@@H](O)C1	4.62%
COC(=O)C1=CO[C@@H](O[C@@H]2O[C@H](COC(=O)/C=C/c3cc(OC)c(O)c(OC)c3)[C@@H](O)[C@H](O)[C@H]2O)[C@@H]2C(CO)=CC[C@H]12	-3.37%
COc1cc(/C=C/c2cc(O)cc(O[C@@H]3O[C@H](CO)[C@@H](O)[C@H](O)[C@H]3O)c2)ccc1O	1.65%
CC1CC(=O)C2=C(O1)OC1(C)CCC3C(C)(C)C=CC(=O)C3(C)C1C2 (stereo unspecified)	-3%
CC1=CC(=O)CC(C)(C)C1CCC(C)OC1OC(COC(=O)c2cc(O)c(O)c(O)c2)C(O)C(O)C1O (stereo unspecified)	0%
CC(CCC1C(C(=O)O)=CC(=O)CC1(C)C)O[C@@H]1O[C@H](CO)[C@@H](O)[C@H](O)[C@H]1O (stereo partly specified)	-4.16%
COc1ccc(/C=C/C(=O)O[C@@H]2[C@@H](OC(C)=O)[C@@H](OC(C)=O)[C@H](O[C@H]3[C@@H]4C=CO[C@@H](O[C@@H]5O[C@H](CO)[C@@H](O)[C@H](O)[C@H]5O)[C@@H]4[C@@]4(CO)O[C@@H]34)O[C@H]2C)cc1O	-9.65%
